# Assay results as given in PubChem BioAssay AID1159580 (chemical genetic matrix, 2015).
# In all, about 5,500 compounds went through this assay and about 2,000 (36%) were called active. Roughly 18% stayed inconclusive and do not appear here. This is one part of the list. A number with no mark means an inactive call. No stated cut-off is given here; in the data, active means normalized growth mostly below about 0.91 (no sharp cut-off); inconclusive means no clear call, values can overlap the other calls; inactive means mostly above about 0.92.
# Assay: chemical genetic growth profiling, strain panel (AID 1159580);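 further: tested at 20 µM; growth read once vehicle control cultures reached saturation at 30 °C; 1 = growth at the plate median or of vehicle wells; lower values mean less growth of the strain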
# Details: growth OD
smiles,measurement,setting,value
CC(=O)O[C@]1(C(C)=O)CCC2C3C=C(C)C4=CC(=O)CCC4(C)C3CCC21C (stereo partly specified),normalized growth,"S. cerevisiae deletion strains, locus YKL009W, strain mrt4, active compounds read low",0.963
same,normalized growth,"S. cerevisiae deletion strains, locus YKL068W, active compounds read low",0.98
same,normalized growth,"S. cerevisiae deletion strains, locus YKL085W, strain MDH1 (second series), active compounds read low",0.908 (active)
same,normalized growth,"S. cerevisiae deletion strains, locus YKL085W, strain MDH1, active compounds read low",0.908 (active)
same,normalized growth,"S. cerevisiae deletion strains, locus YKL160W, strain elf1, active compounds read low",0.955
same,normalized growth,"S. cerevisiae deletion strains, locus YKL190W, strain CNB1, active compounds read low",0.93
same,normalized growth,"S. cerevisiae deletion strains, locus YKR001C, strain vps1, active compounds read low",0.81 (active)
same,normalized growth,"S. cerevisiae deletion strains, locus YKR026C, strain gcn3, active compounds read low",0.976
same,normalized growth,"S. cerevisiae deletion strains, locus YKR091W, strain srl3, active compounds read low",0.96
same,normalized growth,"S. cerevisiae deletion strains, locus YLL001W, strain dnm1, active compounds read low",0.886 (active)
same,normalized growth,"S. cerevisiae deletion strains, locus YLL026W, active compounds read low",0.941
same,normalized growth,"S. cerevisiae deletion strains, locus YLL041C, strain sdh2, active compounds read low",0.969
same,normalized growth,"S. cerevisiae deletion strains, locus YLR027C, strain aat2, active compounds read low",0.919 (active)
same,normalized growth,"S. cerevisiae deletion strains, locus YLR039C, strain RIC1, active compounds read low",0.859
same,normalized growth,"S. cerevisiae deletion strains, locus YLR058C, strain SHM2, active compounds read low",0.988
same,normalized growth,"S. cerevisiae deletion strains, locus YLR102C, strain apc9, active compounds read low",0.979
same,normalized growth,"S. cerevisiae deletion strains, locus YLR113W, strain HOG1, active compounds read low",0.949
same,normalized growth,"S. cerevisiae deletion strains, locus YLR221C, strain rsa3, active compounds read low",0.957
same,normalized growth,"S. cerevisiae deletion strains, locus YLR258W, strain gsy2, active compounds read low",0.956
same,normalized growth,"S. cerevisiae deletion strains, locus YLR262C, strain YPT6 (second series), active compounds read low",0.699 (active)
same,normalized growth,"S. cerevisiae deletion strains, locus YLR262C, strain YPT6, active compounds read low",0.859
same,normalized growth,"S. cerevisiae deletion strains, locus YLR268W, strain sec22, active compounds read low",0.913
same,normalized growth,"S. cerevisiae deletion strains, locus YLR320W, strain mms22, active compounds read low",0.864 (active)
same,normalized growth,"S. cerevisiae deletion strains, locus YLR330W, strain CHS5, active compounds read low",0.964
same,normalized growth,"S. cerevisiae deletion strains, locus YLR342W, strain FKS1 (second series), active compounds read low",0.759 (active)
same,normalized growth,"S. cerevisiae deletion strains, locus YLR342W, strain FKS1, active compounds read low",0.768 (active)
same,normalized growth,"S. cerevisiae deletion strains, locus YLR357W, strain rsc2, active compounds read low",0.953
same,normalized growth,"S. cerevisiae deletion strains, locus YLR370C, strain arc18, active compounds read low",0.96
same,normalized growth,"S. cerevisiae deletion strains, locus YLR371W, strain rom2, active compounds read low",0.984
same,normalized growth,"S. cerevisiae deletion strains, locus YLR384C, strain iki3, active compounds read low",0.964
same,normalized growth,"S. cerevisiae deletion strains, locus YLR418C, strain cdc73, active compounds read low",0.627 (active)
same,normalized growth,"S. cerevisiae deletion strains, locus YML016C, strain PPZ1, active compounds read low",0.992
same,normalized growth,"S. cerevisiae deletion strains, locus YML032C, strain rad52, active compounds read low",0.96
same,normalized growth,"S. cerevisiae deletion strains, locus YML120C, strain ndi1, active compounds read low",0.906 (active)
same,normalized growth,"S. cerevisiae deletion strains, locus YML124C, strain tub3, active compounds read low",0.976
same,normalized growth,"S. cerevisiae deletion strains, locus YMR058W, strain fet3, active compounds read low",0.913
same,normalized growth,"S. cerevisiae deletion strains, locus YMR078C, strain ctf18, active compounds read low",0.961
same,normalized growth,"S. cerevisiae deletion strains, locus YMR125W, strain sto1, active compounds read low",0.995
same,normalized growth,"S. cerevisiae deletion strains, locus YMR129W, active compounds read low",0.967
same,normalized growth,"S. cerevisiae deletion strains, locus YMR205C, strain PFK2, active compounds read low",0.888
same,normalized growth,"S. cerevisiae deletion strains, locus YMR223W, strain ubp8, active compounds read low",0.888 (active)
same,normalized growth,"S. cerevisiae deletion strains, locus YMR231W, strain pep5, active compounds read low",0.967
same,normalized growth,"S. cerevisiae deletion strains, locus YMR263W, strain SAP30, active compounds read low",0.922
same,normalized growth,"S. cerevisiae deletion strains, locus YMR307W, strain GAS1, active compounds read low",0.817
same,normalized growth,"S. cerevisiae deletion strains, locus YNL067W, strain RPL9B, active compounds read low",0.914
same,normalized growth,"S. cerevisiae deletion strains, locus YNL071W, strain lat1, active compounds read low",0.822 (active)
same,normalized growth,"S. cerevisiae deletion strains, locus YNL128W, strain TEP1, active compounds read low",0.98
same,normalized growth,"S. cerevisiae deletion strains, locus YNL153C, strain GIM3, active compounds read low",0.929
same,normalized growth,"S. cerevisiae deletion strains, locus YNL183C, strain NPR1, active compounds read low",0.939
same,normalized growth,"S. cerevisiae deletion strains, locus YNL209W, strain ssb2, active compounds read low",0.985
same,normalized growth,"S. cerevisiae deletion strains, locus YNL233W, strain BNI4, active compounds read low",0.862 (active)
same,normalized growth,"S. cerevisiae deletion strains, locus YNL248C, strain rpa49, active compounds read low",0.958
same,normalized growth,"S. cerevisiae deletion strains, locus YNL250W, strain rad50, active compounds read low",0.938
same,normalized growth,"S. cerevisiae deletion strains, locus YNL271C, strain bni1, active compounds read low",0.949
same,normalized growth,"S. cerevisiae deletion strains, locus YNL298W, strain CLA4, active compounds read low",0.966
same,normalized growth,"S. cerevisiae deletion strains, locus YNL307C, strain MCK1, active compounds read low",0.714 (active)
same,normalized growth,"S. cerevisiae deletion strains, locus YNL322C, strain KRE1 (second series), active compounds read low",0.972
same,normalized growth,"S. cerevisiae deletion strains, locus YNL322C, strain KRE1, active compounds read low",0.983
same,normalized growth,"S. cerevisiae deletion strains, locus YNR049C, strain mso1, active compounds read low",0.958
same,normalized growth,"S. cerevisiae deletion strains, locus YNR052C, strain pop2, active compounds read low",0.99
same,normalized growth,"S. cerevisiae deletion strains, locus YOL006C, strain TOP1, active compounds read low",0.85
same,normalized growth,"S. cerevisiae deletion strains, locus YOL012C, strain htz1",0.402
same,normalized growth,"S. cerevisiae deletion strains, locus YOL147C, strain pex11, active compounds read low",0.981
same,normalized growth,"S. cerevisiae deletion strains, locus YOR001W, strain rrp6, active compounds read low",0.947
same,normalized growth,"S. cerevisiae deletion strains, locus YOR061W, strain CKA2, active compounds read low",0.977
same,normalized growth,"S. cerevisiae deletion strains, locus YOR069W, strain VPS5, active compounds read low",0.998
same,normalized growth,"S. cerevisiae deletion strains, locus YOR070C, strain gyp1, active compounds read low",0.967
same,normalized growth,"S. cerevisiae deletion strains, locus YOR080W, strain dia2, active compounds read low",0.953
same,normalized growth,"S. cerevisiae deletion strains, locus YOR083W, strain WHI5, active compounds read low",0.9
same,normalized growth,"S. cerevisiae deletion strains, locus YOR106W, strain vam3, active compounds read low",0.877
same,normalized growth,"S. cerevisiae deletion strains, locus YOR136W, strain idh2, active compounds read low",0.971
same,normalized growth,"S. cerevisiae deletion strains, locus YOR144C, strain elg1, active compounds read low",0.985
same,normalized growth,"S. cerevisiae deletion strains, locus YOR184W, strain ser1, active compounds read low",0.746 (active)
same,normalized growth,"S. cerevisiae deletion strains, locus YOR231W, strain MKK1, active compounds read low",0.961
same,normalized growth,"S. cerevisiae deletion strains, locus YOR265W, strain rbl2, active compounds read low",0.954
same,normalized growth,"S. cerevisiae deletion strains, locus YOR270C, strain vph1, active compounds read low",0.718 (active)
same,normalized growth,"S. cerevisiae deletion strains, locus YOR290C, strain snf2, active compounds read low",0.969
same,normalized growth,"S. cerevisiae deletion strains, locus YOR316C, strain cot1, active compounds read low",0.979
same,normalized growth,"S. cerevisiae deletion strains, locus YPL051W, strain arl3, active compounds read low",0.922
same,normalized growth,"S. cerevisiae deletion strains, locus YPL055C, strain LGE1, active compounds read low",0.828
same,normalized growth,"S. cerevisiae deletion strains, locus YPL078C, strain atp4, active compounds read low",0.855 (active)
same,normalized growth,"S. cerevisiae deletion strains, locus YPL106C, strain sse1, active compounds read low",1.05
same,normalized growth,"S. cerevisiae deletion strains, locus YPL240C, strain hsp82, active compounds read low",0.963
same,normalized growth,"S. cerevisiae deletion strains, locus YPL241C, strain CIN2, active compounds read low",0.982
same,normalized growth,"S. cerevisiae deletion strains, locus YPL256C, strain CLN2, active compounds read low",0.915
same,normalized growth,"S. cerevisiae deletion strains, locus YPR119W, strain clb2, active compounds read low",0.983
same,normalized growth,"S. cerevisiae deletion strains, locus YPR141C, strain kar3, active compounds read low",0.972
same,normalized growth,"S. cerevisiae deletion strains, locus YPR163C, strain tif3, active compounds read low",0.983
same,normalized growth,"S. cerevisiae deletion strains, locus YPR167C, strain met16, active compounds read low",0.977
same,normalized growth,"S. cerevisiae deletion strains, strain wtn01, active compounds read low",0.881 (active)
same,normalized growth,"S. cerevisiae strains, strain wild type, active compounds read low",0.88 (active)
